L3MBTL1 inh: L3MBTL1 (human) inhibition | AID 485360 | AlphaScreen L3MBTL1–H3K9me1 peptide binding | Potency, µM (top dose mostly 57.1 µM), without a hit: at the highest dose activity, negative = inhibition, hits mostly inhibitors | 230,000 tested, 0.66% active; also: % is scaled to controls: 0 for no effect and ±100 for the full control effect; nearly all actives have a fitted effect of over 60% in size
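L3MBTL1 (50 nM) pre-complexed 30 min with biotinylated H3(1-15)K9me1 peptide (75 nM), then compounds added for 30 min at room temperature; AlphaScreen streptavidin donor/nickel chelate acceptor beads (10 ug/mL final) read after 30 min dark incubation.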
JMJD2A Tudor: blocks the human JMJD2A Tudor domain. Potency, µM (highest dose often 114 µM), for inactives: top-dose activity change, negative = inhibition, actives largely listed as inhibitors. AlphaScreen JMJD2A-Tudor / H3K4me3 peptide binding. AID 504339. O75164. 390,000 tested, 4.4% active; also: % is scaled to controls: 0 for no effect and ±100 for the full control effect; nearly all actives have a fitted effect of over 50% in size
BAZ2B inh: inhibitors of human BAZ2B bromodomain; Q9UIF8; AlphaScreen BAZ2B-H3K14Ac peptide displacement; Potency, µM (doses to about 114 µM), for inactives: at the top dose activity change, negative = inhibition, actives largely listed as inhibitors; 360,000 tested, 4.4% active; also: % is scaled to controls: 0 for no effect and ±100 for the full control effect; nearly all actives have a fitted effect of over 60% in size
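BAZ2B (50 nM) with biotin-H3(5-23)K14Ac peptide (50 nM) in PBS pH 7.4, 0.01% Tween-20, preformed 30 min, then compound 30 min at room temperature; top concentration 110uM. AlphaScreen streptavidin donor/nickel chelate acceptor beads (10 ug/mL final), 20 min dark, signal read.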
G9a inh: blocks human histone lysine methyltransferase G9a. Q96KQ7. G9a H3K9 monomethylation, AlphaScreen, 2 h. Potency, µM (highest dose often 102 µM), without a hit: at the highest dose activity, negative = inhibition, hits mostly inhibitors. 350,000 tested, 8.8% active; also: % is scaled to controls: 0 for no effect and ±100 for the full control effect; nearly all actives have a fitted effect of over 75% in size
Target sequence (Q96KQ7 913-1193 limits assumed): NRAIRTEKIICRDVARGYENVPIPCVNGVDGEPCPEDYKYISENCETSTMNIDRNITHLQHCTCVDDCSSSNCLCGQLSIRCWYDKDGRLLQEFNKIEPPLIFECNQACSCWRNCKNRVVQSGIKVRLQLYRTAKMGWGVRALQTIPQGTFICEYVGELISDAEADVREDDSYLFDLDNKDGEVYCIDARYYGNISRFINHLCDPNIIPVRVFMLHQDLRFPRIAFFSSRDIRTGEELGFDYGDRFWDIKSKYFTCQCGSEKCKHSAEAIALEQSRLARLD
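AlphaScreen detection with an anti-monomethyl H3K9 antibody quantified product after a 2 h room-temperature reaction containing 500 nM biotinylated H3K9 peptide, 20 µM SAM and 20 nM enzyme, which had been preincubated 15 min with compound.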
HP1b chromo inh: HP1-beta chromodomain-methylated histone interaction inhibition; P83916; 390,000 tested, 0.56% active; Potency, µM (top dose mostly 114 µM), inactives show top-dose activity change, negative = inhibition, usual class: inhibitors; AlphaScreen HP1-beta / biotin-H3K9me3 peptide binding; also: nearly all actives have a fitted effect of over 70% in size
Target sequence (P83916 whole entry, looked up): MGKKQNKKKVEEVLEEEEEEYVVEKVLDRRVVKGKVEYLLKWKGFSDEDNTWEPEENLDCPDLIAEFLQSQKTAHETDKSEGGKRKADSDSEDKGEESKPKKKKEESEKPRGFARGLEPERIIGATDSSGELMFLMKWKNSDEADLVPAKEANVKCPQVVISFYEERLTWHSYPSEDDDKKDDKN
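AlphaScreen: HP1-beta (50 nM) preformed 30 min with biotin-H3(1-18)K9me3 peptide (50 nM) in PBS pH 7.4, 0.01% Tween-20. Compound added for 30 min at RT, then streptavidin donor/nickel chelate acceptor beads (10 ug/mL) for 30 min.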
Starred values were filed as active, the others as inactive; ? = inconclusive; · = no result given; [ ] = another dose, or the depositor's remark. Only some compounds are listed: those with a hit (about 11% of all), similar ones and a draw of the others. Calls follow the shape of the dose curve; as a rule, active = well fitted inhibition curve with a large enough effect; inconclusive = small, poorly fitted or top-dose-only effect; inactive = no such curve, though single readings can be large or run the other way. Potency is read from the fitted curve at half-maximal effect.

SMILES	L3MBTL1 inh	JMJD2A Tudor	BAZ2B inh	G9a inh	HP1b chromo inh
O=[N+]([O-])c1ccc(C[n+]2cccc(O)c2)cc1	7.8%	-3.5%	1.7%	-7.7%[2.33 µM]	31.2%
CC(NC(=O)C1CCC(CNS(=O)(=O)c2ccc3c(c2)C(C)(C)C(=O)N3C)CC1)c1ccccc1 (stereo unspecified)	-0.7%	-6.4%	1.4%	19.1%	42.8%
OC1(c2ccccc2Cl)NN=C2CCCCCN21 (stereo unspecified)	5.9%	5.62µM*	-18.0%	79.4µM*	-20.8%
CCn1c(CSCc2ccc(Cl)cc2)n[nH]c1=S	·	56.2µM*	-6.7%	3.16µM*	14.1%
Cn1c(SCC(=O)Nc2ccc3nc(SCC(=O)N4CCCC4)sc3c2)nnc1-c1ccccc1	?	?	56.2µM*	?	17.2%
CN(C)CCNc1nc2sc3c(c2c(=O)n1-c1ccccc1)CCCCC3	·	-17.8%	-10.1%	-37.2%	3.3%
O=C(CSc1nnc(NC(=O)C2CC(=O)N(c3ccccc3)C2)s1)NCC1CCCO1 (stereo unspecified)	·	-7.4%	-2.0%	39.8µM*	38.9%
CC1Cc2cc(S(=O)(=O)NCc3ccc(N(C)C)cc3)ccc2N1C(=O)C1CCC1 (stereo unspecified)	·	44.7µM*	35.5µM*	11.2µM*	-20.5%
COc1cccc(CN2CC(C(=O)NCCc3ccc(C)o3)CCC2=O)c1 (stereo unspecified)	·	-16.6%	-20.5%	39.8µM*	-6.9%
CN1C(=O)c2ccccc2Sc2ccc(NC(=O)COc3ccc(F)cc3)cc21	·	-28.0%	-16.2%	5.0%[59 µM]	1.8%
COCCCNC(=O)C1CCN(c2ncnc3c2nc2n3CCCCC2)CC1	·	-18.2%	3.2%	0.2%[59 µM]	25.0%
CCNc1ccc(Br)cc(C(=O)/C=C/c2ccccc2Cl)c1=O	·	44.7µM*	·	·	-35.4%
CCOc1cc(/C=C2/SC(=S)N(C)C2=O)ccc1Oc1ccc([N+](=O)[O-])cc1[N+](=O)[O-]	-7.3%	·	?	-26.7%	·
CC1CCCC(C)N1CC(C)(C)NS(=O)(=O)c1ccc(Cl)cc1 (stereo unspecified)	·	24.2%	50.1µM*	?	21.4%
CC(=O)OC1C2CCC1C([N+]1(C)CCCCC1)CC2 (stereo unspecified)	·	25.1µM*	-25.6%	31.6µM*	70.8µM*
Cc1ccc(S(=O)(=O)N2CCN(C(=O)CNC(=O)c3ccc(Br)o3)CC2)cc1	10.0%	-11.0%	-5.6%	-7.4%	?
CCC(=O)N(CCc1ccc(S(N)(=O)=O)cc1)C1CC(=O)N(c2ccc(OC)cc2)C1=O (stereo unspecified)	0.0%	-6.5%	-5.0%	56.2µM*	22.7%
CC(C)(C)NC(=O)COc1ccc(CNCc2ccccn2)cc1	?	56.2µM*	50.1µM*	·	14.2%
Cn1cccc1/C=N/NC(=O)c1cccs1	·	-8.9%	-34.5%	16.2%	14.7%
COC(=O)c1c(C)[nH]c(C)c1-c1cccc([N+](=O)[O-])c1	·	-33.6%	?	56.2µM*	-17.2%
NS(=O)(=O)c1ccc(NC(=S)NNC(=O)c2ccc(Br)o2)cc1	·	-8.2%	-11.2%	8.91µM*	22.4%
O=C(N/N=C/c1cc(Cl)ccc1O)c1ccncc1	25.1µM*	?	20µM*	61.9%[12.7 µM]	-11.3%
COc1ccc(Cn2c(SCc3ccc(C(=O)NC(C)C)cc3)nc3cccnc32)cc1	·	-7.6%	1.7%	-7.3%[59 µM]	53.7%
CC(C)c1ccc(CN(C(=O)C2COc3ccccc3O2)C2CCS(=O)(=O)C2)cc1 (stereo unspecified)	10.1%	-18.7%	-7.0%	·	6.4%
COc1ccc(/C=C/C=N/NC(=O)COc2ccc(OC)cc2)cc1	0.2%	-12.4%	-2.0%	4.3%[59 µM]	17.4%
SMILES	L3MBTL1 inh	JMJD2A Tudor	BAZ2B inh	G9a inh	HP1b chromo inh
O=C(CSc1nc2c(c(=O)n1-c1ccccc1)SCC2)N1CCN(c2ccccc2)CC1	-1.8%	?	-6.5%	44.7µM*	2.9%
O=C(NC(=S)Nc1cc(S(=O)(=O)N2CCOCC2)ccc1N1CCOCC1)c1ccco1	-4.8%	-14.4%	-29.6%	-27.2%	35.6%
c1ccc(C2Oc3ccccc3C3CC(c4cccs4)=NN32)cc1 (stereo unspecified)	-3.2%	-22.6%	-7.5%	-47.9%[59 µM]	11.8%
O=C(CNc1cccc(S(=O)(=O)N2CCOCC2)c1)N1CCc2ccccc21	-2.0%	-13.0%	-20.4%	39.8µM*	26.6%
CCCCOc1ccc(C(=O)Nc2cccc(-c3nc4cccnc4s3)c2)cc1	·	-11.6%	-2.2%	-22.3%[59 µM]	5.7%
CCN(C(=O)CSc1nnc(Nc2cccc(C)c2C)s1)C1CCS(=O)(=O)C1 (stereo unspecified)	-1.6%	-10.3%	-1.1%	-5.9%[59 µM]	12.3%
CCc1ccc2nc(N(CCN(C)C)C(=O)c3ccc4ncsc4c3)sc2c1	·	50.1µM*	?	10µM*	?
CCCC(=O)N(C)c1nnc(-c2ccc(OC)cc2)s1	10.0%	-4.2%	-3.2%	44.7µM*	22.7%
CCN(CC)CCC(=O)c1ccc(F)cc1	5.9%	-9.7%	1.2%	39.8µM*	50.1%
C=CCOc1ccc(CN(C)CC(=O)Nc2ccc3c(c2)CCC3)cc1	18.6%	14.1µM*	50.1µM*	14.1µM*	-20.0%
Oc1ccccc1/C=N/NC1=NCCCCC1	4.1%	-13.4%	10.2%	·	44.0%
Cc1ccc(NC(=O)Cn2ccn(-c3ccc(F)c(F)c3)c(=O)c2=O)cc1C	·	-20.7%	-3.7%	-2.3%[59 µM]	-1.3%
CCOc1ccc(NCC2CCOC(C)(C)C2)cc1 (stereo unspecified)	-8.1%	-35.8%	?	7.08µM*	-5.9%
COc1ccccc1-c1cc(C(=O)NCCN2CCOCC2)no1	-1.1%	-8.4%	-0.1%	-30.3%	7.5%
O=C(/C=C/c1ccccc1)Oc1cccc2cccnc12	-1.1%	-3.0%	44.7µM*	·	58.0%
CCCOc1ccc(N)cc1N	-10.2%	56.2µM*	28.2µM*	5.01µM*	?
S=c1nc(-c2cc(Cl)ccc2Cl)[nH][nH]1	16.0%	5.01µM*	-22.6%	1.58µM*	?
CC(=O)N(Cc1ccc(F)cc1)C1=C(NCCc2ccccc2)C(=O)c2ccccc2C1=O	·	20µM*	14.1µM*	28.2µM*	-68.4%
Cc1oc(-c2cccs2)nc1CS(=O)CC(=O)NC1CCCCCC1 (stereo unspecified)	6.5%	-22.2%	-1.6%	39.8µM*	6.6%
O=C(NCC1CCCO1)C(c1cccs1)N(Cc1ccccc1)C(=O)c1ccc(-c2ccccc2)[nH]1 (stereo unspecified)	-20.9%	?	?	?	?
C(=N\Nc1nc(-c2ccccc2)cs1)/c1ccncc1	-7.7%	?	?	50.1µM*	-4.8%
O=C1C(Cl)=C(NCCc2ccccc2)C(=O)N1CCc1ccccc1	·	5.4%	-0.2%	4.1%[12.7 µM]	35.2%
COc1ccc(Br)cc1CNC(=O)c1cc2n(n1)CCCN(Cc1ccc(C)cc1)C2=O	·	-5.6%	-5.6%	2.4%[12.7 µM]	31.4%
N#Cc1cc([N+](=O)[O-])cnc1N(CCO)CCO	2.3%	-5.7%	-2.3%	7.08µM*	25.8%
NC(=O)C1CCCCc2c1[nH]c1ccc(Cl)cc21 (stereo unspecified)	·	?	-12.8%	-16.0%	5.5%
O=C(Nc1cc(F)ccc1F)C1CCN(C(=O)c2cnn(-c3ccccc3)c2-n2cccc2)CC1	·	-10.7%	-4.5%	-4.2%[59 µM]	35.9%
